gsp agonist – gsp mutant agonism; gsp mutant cells, cAMP HTRF, 30 min; Potency, µM (titrated, usually from 76.9 µM), without a hit: top-dose activation (cAMP increase), usual class: activators; 0.13% of 340,000 active; active = well fitted activation curve with a large enough effect; inconclusive = small, poorly fitted or top-dose-only effect, or another doubt; inactive = no such curve, though single readings can be large or run the other way; cell line not stated here;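 note: phosphodiesterase inhibitor Ro 20-1724 added with compounds to block cAMP breakdown; potency is the fitted concentration of half-maximal effect; nearly all actives have a fitted effect of over 60% in size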
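Cells in DMEM/10% FBS with G418 were pretreated with compounds in DMSO plus […] (300 uM stock) for 30 min at 37C. cAMP was measured by HTRF (cAMP-d2 plus anti-cAMP antibody-K) after 30 min at room temperature.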
IL-2 act – activates IL-2 in a cell-based reporter assay. IL-2 activation reporter assay, cell-based qHTS; stimulated with anti-CD3/CD4/CD28 beads; in transgenic mouse T cells. activation, % (series mostly up to about 46 µM). 0.065% of 360,000 active; in the data active = activation above about 50%; inconclusive = mostly about 30% to 49%; note: 0% is about no effect
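Quantitative HTS in unstimulated transgenic mouse T cells, with memory T cells as non-tolerant control and PMA/ionomycin as tolerance-bypass control. Compound pretreatment lasted 60 minutes before 18 h bead stimulation; EGFP/DsRed fluorescence read.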
BRCA1 expr act – activators of BRCA1 expression. 1.1% of 380,000 active. MCF7-BRCA1-FFLuc reporter, luminescence, 48 h; response scale: scaled: vehicle 0%, 10 µM genistein 100%. Potency, µM (titrated, usually from 46.1 µM), for the others: at the top dose activation, actives largely listed as activators; note: potency is the fitted concentration of half-maximal effect; nearly all actives have a fitted effect of over 80% in size
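MCF7-BRCA1-FFLuc cells, 2000/well in phenol-red-free MEM, attached 2 h then treated 48 h at 37 C. Luciferase luminescence read 15 min after reagent; normalized to genistein maximum activation (10microM) and DMSO, concentration-response fitted.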
mIDH1 inhibitor – inhibitors of human mutant IDH1 R132H | O75874 | IDH1-R132H enzyme, NADPH consumption, diaphorase/resazurin fluorescence | Potency, µM (titrated, usually from 76.6 µM), without a hit: at the highest dose activity change, negative = inhibition, most hits filed as inhibitors | 0.093% of 390,000 active; note: potency is the fitted concentration of half-maximal effect; % is set by controls: 0 for no effect and ±100 for the full control effect; nearly all actives have a fitted effect of over 65% in size
Target sequence (O75874 whole entry R132H, stated change not applied): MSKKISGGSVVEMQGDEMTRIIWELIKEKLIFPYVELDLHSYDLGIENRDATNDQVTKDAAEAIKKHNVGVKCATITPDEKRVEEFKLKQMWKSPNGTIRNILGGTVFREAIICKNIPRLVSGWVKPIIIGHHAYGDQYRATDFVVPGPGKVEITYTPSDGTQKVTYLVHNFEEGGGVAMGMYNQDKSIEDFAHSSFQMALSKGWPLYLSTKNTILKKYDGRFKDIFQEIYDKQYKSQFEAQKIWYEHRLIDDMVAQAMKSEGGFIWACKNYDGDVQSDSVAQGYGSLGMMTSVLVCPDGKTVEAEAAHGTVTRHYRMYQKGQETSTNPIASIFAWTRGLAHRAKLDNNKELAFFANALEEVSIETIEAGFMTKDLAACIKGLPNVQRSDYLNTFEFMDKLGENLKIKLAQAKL
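IDH1-R132H (0.5 ug/mL dispensed) in pH 7.5 Tris buffer was preincubated 30 min with compound, then given a substrate mix of 0.016 mM NADPH and 2 mM alpha-KG for 80 min at room temperature; remaining NADPH was read by diaphorase/resazurin fluorescence.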
gsp antagonist – gsp mutant antagonism; gsp-mutant cells, cAMP HTRF, 30 min; Potency, µM (titrated, usually from 76.9 µM), for inactives: at the top dose activity change, negative = inhibition, most hits filed as inhibitors; 0.4% of 340,000 active; AID 624288; calls by dose curve; cell line not stated here;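 note: intracellular cAMP measured with PDE inhibitor Ro 20-1724 present during compound exposure; potency is the fitted concentration of half-maximal effect; % is set by controls: 0 for no effect and ±100 for the full control effect; nearly all actives have a fitted effect of over 65% in size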
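Cells, 2000/well, grown 16–24 h in DMEM 10% FBS with 0.5 mg/ml G418, then compounds plus […] (300 uM addition stock), 30 min at 37C. cAMP read by HTRF (cAMP-d2 and anti-cAMP antibody-K in lysis buffer) after 30 min RT.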
* hit, by the source's call; ? = inconclusive; . = no result given; [ ] = remark or other dose. In the library only some 1.5% were active in any assay of this set; here they are far more common. Unless noted, calls come from the whole dose curve; as a rule, active = well fitted curve in the direction sought with a large enough effect; inconclusive = small, poorly fitted or top-dose-only effect, or another doubt; inactive = no such curve, though single readings can be large; an effect the other way counts as inactive or inconclusive.

SMILES	gsp agonist	IL-2 act	BRCA1 expr act	mIDH1 inhibitor	gsp antagonist
COc1cccc(C(=O)Nc2ccccc2N2CCN(C(=O)c3ccccc3)CC2)c1	6%	0	-20%	-5%	25µM*
Cc1ccccc1-c1nnc(Cc2ccccc2)o1	2%	0	2.8µM*	6%	0%
Cc1noc(C)c1COc1ccccc1C(=O)N(C)Cc1ccc(C(C)(C)C)cc1	-36%	-1	-41%	-6%	50µM*
O=C(NCc1ccccc1Cl)c1c2c(nc3ccccc13)C(=O)N(C1CCCCC1)C2	.	.	.	0%	.
O=C(N/N=C/c1ccc(O)cc1)c1cc[n+](Cc2ccccc2)cc1	-16%[15.4 µM]	-1	-4%	6%	11%
CC1=C(C(N)=O)C(c2ccc(C)cc2)n2nc(SCc3ccccc3)nc2N1 (configuration not stated)	.	.	2%	2%	.
CN(C)/C=C/C(=O)c1ccc(-n2cccc2)cc1	-34%	0	7.9µM*	0%	-6%
COc1ccc(C(=O)Cc2nnc(C)s2)cc1	12%	-1	7.1µM*	1%	-6%
Cc1cccn2c(=O)c3cc(C(=O)NC4CCCCC4)c(=N)n(Cc4ccc(F)cc4)c3nc12	1%	154*	-7%	0%	16%
CCCCCn1cnc2sc(CC)cc2c1=O	0%	-1	?	3%	10%
CCNC(=O)c1cc2ccccc2o1	10%	4	0%	-1%	5%
C[C@@H]1Cc2[nH][nH]c(=O)c2[C@H](C)O1	.	0	11%	.	.
COc1ccc(NC(=O)CN2CCC(C)CC2)c([N+](=O)[O-])c1	-4%	-4	62%	4%	3%
CC(=O)N1CCN(C(=O)c2cccc(S(=O)(=O)N3CCN(c4ccccc4)CC3)c2)CC1	?	-1	6%	-4%	-4%
O=C(Nc1ccc(Cl)c(Cl)c1)Nc1ccccc1O	-12%	0	2.8µM*	-2%	-19%
O=C(COc1ccc(Cl)cc1Cl)NC(=O)NC1CCCC1	-4%[15.4 µM]	-2	4µM*	1%	1%
Cc1ccc(NC(=O)Cn2c(=O)n(Cc3nc(-c4ccccc4)no3)c(=O)c3ccccc32)c(C)c1	.	.	.	-1%	.
N/C(=N\OC(=O)c1ccco1)c1ccccc1	7%	0	5.6µM*	1%	-7%
COc1ccc(CCNC(=O)c2cnc3sc(N4CCCC4)nn3c2=O)cc1OC	.	.	.	14%	.
COCCCNC(=O)c1ccc(OC)c(OC2CCN(C(C)C)CC2)c1	20%	-1	0%	3%	50µM*
Cc1ccccc1-c1nc(CNC(=O)Nc2ccccc2)c(C)o1	.	.	.	-5%	.
CCCNC(=O)c1cc(-c2ccc(Br)cc2)on1	8%	0	1.8µM*	-1%	11%
Cc1ccccc1Cn1nnc(C(=O)Nc2ccc3c(c2)OCCO3)c1N	-23%	-6	3.5µM*	6%	-5%
O=C(Cc1ccccc1)Nc1ccc(N2CCCC2)cc1	-1%	3	17%	1%	7%
Oc1cccc2ccc[n+](CC(O)CBr)c12 (configuration not stated)	.	.	8%	.	.
SMILES	gsp agonist	IL-2 act	BRCA1 expr act	mIDH1 inhibitor	gsp antagonist
C[C@@H]1CN([C@@H](C)CO)C(=O)CCCn2nncc2CO[C@@H]1CN(C)S(=O)(=O)c1ccc(Oc2ccccc2)cc1	-24%	-2	-1%	-3%	.
COc1ccc(-c2nnc(-c3ccc(F)cc3)o2)cc1	-6%[15.4 µM]	-3	?	6%	4%
O=c1c(-c2cc(-c3ccccc3)nc3c2COc2ccccc2-3)coc2ccc(Cl)cc12	.	.	3%	-13%	.
Cc1ccc(NC(=O)CN(C)C(=O)c2cccnc2Nc2cccc(C(F)(F)F)c2)cc1	-27%	-1	-62%	-14%	-6%
COC(=O)Cn1c(C)c(/C=C/c2cc[n+](C)cc2)c2ccccc21	9%	222*	-18%	-1%	?
O=C(Nc1ccccc1)Nc1ncc([N+](=O)[O-])s1	-12%[15.4 µM]	-7	-27%	2%	28µM*
N#CCCn1nc(-c2ccccc2)cc1Nc1ccccc1NC(=O)C(F)(F)F	10%	-1	-14%	5%	-9%
COc1ccc(C(C(=O)NC2CCCCC2)N(C(=O)c2ccco2)c2ccccc2OC)cc1 (configuration not stated)	-47%[15.4 µM]	-2	-28%	0%	-11%
Cc1ccc(-c2nc3cccc(C)n3c2Nc2ccc(F)cc2)o1	.	.	-7%	.	.
Cc1ccc(C)c(CNC(=O)Nc2ccccc2)c1	4%	0	7.1µM*	-3%	-5%
COc1cc(NC(=O)C(C)C)ccc1NC(=O)c1cc2ccccc2o1	-23%	0	8.9µM*	1%	-21%
CC(=O)Nc1cccc(NC(=O)c2cc3ccccc3o2)c1	13%	-2	8.9µM*	15%	-21%
COc1ccc(OCC(=O)Nc2nc3ccccc3[nH]2)cc1	-33%	0	10µM*	-2%	-4%
CCC(C)NC(=O)c1ccccc1NC(=O)C1CCN(S(=O)(=O)Cc2ccccc2)CC1 (configuration not stated)	.	.	.	-13%	.
COc1ccc(-c2nn(-c3ccccc3)cc2N)cc1	9%[15.4 µM]	0	3.2µM*	2%	.
S=c1[nH]ccc2ccccc12	5µM*	-5	-11%	3%	28%
Cn1c2ccccc2c(=O)c2ccc(Cl)cc21	-29%	0	14µM*	-7%	.
COc1ccc(OC)c(NC(=O)C2=C(C)C(=O)OC23CCCCCC3)c1	.	.	-1%	11%	.
CC(C)(C)OC(=O)NCCCCCc1nnc(SCC(=O)Nc2cccc(Cl)c2)o1	13%	1	7%	3%	35µM*
CCOc1ccc(/C=C/C(=O)c2ccccc2)cc1	-9%	0	13µM*	-4%	-2%
COC(=O)c1sccc1S(=O)(=O)N(CC(=O)NCc1ccc(C)cc1)c1ccccc1	.	.	.	23%	.
CC(=O)NC(Cc1c[nH]c2ccccc12)C(=O)OCC(=O)Nc1ccc2c(c1)OCO2 (configuration not stated)	-6%	0	54%	10%	-4%
Cc1ccc(Nc2nc(N)nc(CSc3ncccn3)n2)cc1	0%	-3	2.2µM*	12%	11%
Cc1ccc(-c2cc(C(=O)N3CCN(c4ccccc4O)CC3)c3ccccc3n2)o1	?	0	4.5µM*	-6%	-24%
COc1cccc(Cc2nc3ccccc3nc2SCC(=O)N2CCc3ccccc32)c1	.	.	.	-14%	.
COC(=O)[C@@H]1CCCN1C(=O)CCc1nnc(CCC2CCCCC2)o1	-24%	-2	11µM*	-4%	1%
CCCC(=O)N(CCN1CCOCC1)c1nc2cc(C)c(C)cc2s1	-2%	-2	4µM*	4%	-17%
Cc1c(N=Nc2c(-c3ccc([N+](=O)[O-])cc3)[nH]n(C(N)=S)c2=O)cccc1[N+](=O)[O-]	-16%	0	-79%	-11%	8.9µM*
Cc1ccc2[nH]c(=O)c(CN(CCO)Cc3nnnn3Cc3ccccc3)cc2c1	.	.	3%	.	.

Screening results (PubChem BioAssay)
